# eIF4E-4G inh: eIF4E–eIF4G protein interaction inhibitors, primary screen, biochemical, uHTS, TR-FRET, eIF4GI fragment; TR-FRET eIF4E-eIF4GI(517-606) binding, 2 h; inhibition, % at 21.7 µM; 220,000 tested, 0.37% active; AID 782, 2007;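 active = inhibition above about 30%, limit read from the data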;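 note: 0% = full FRET control wells and 100% = background wells lacking eIF4GI fragment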
# PfM18AAP inh: PfM18AAP inhibitors, malaria aminopeptidase, primary screen, biochemical, QFRET, recombinant enzyme; M18 aspartyl aminopeptidase (Plasmodium falciparum 3D7); H-Glu-NHMec fluorogenic cleavage; inhibition, % at 7.35 µM; 290,000 tested, 1.2% active; AID 1822, 2009;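 active = inhibition above the campaign mean inhibition over all tested compounds plus 3 SD, cut at about 28% in these data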;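 note: 0% = plate median of test compound wells and 100% = 2 mM ZnCl2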
# eIF4H FP inh: human eIF4H binding inhibitors, primary screen, translation initiation inhibitor project, biochemical, uHTS, fluorescence polarization; eIF4H fluorescence polarization binding assay; 290,000 tested, 0.94% active; Eukaryotic translation initiation factor 4H (Homo sapiens), Q15056; inhibition, % at 35 µM;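 note: calls also rest on retests at 20 µM and on dose response follow-up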
# PABP1 MLLE inh: inhibitors of PABP1 MLLE–PAM2 peptide binding, primary screen, biochemical, fluorescence polarization, FITC-PAM2, GST-MLLE. Polyadenylate-binding protein 1 (Homo sapiens), P11940. inhibition, % at 20 µM. 360,000 tested, 0.36% active. AID 588489, 2011; in the data active = inhibition above about 35%, passing the limit was not always enough;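 note: plate controls were DMSO wells with GST-MLLE for no effect and wells lacking GST-MLLE protein for full effect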
# Target sequence (P11940 whole entry, looked up): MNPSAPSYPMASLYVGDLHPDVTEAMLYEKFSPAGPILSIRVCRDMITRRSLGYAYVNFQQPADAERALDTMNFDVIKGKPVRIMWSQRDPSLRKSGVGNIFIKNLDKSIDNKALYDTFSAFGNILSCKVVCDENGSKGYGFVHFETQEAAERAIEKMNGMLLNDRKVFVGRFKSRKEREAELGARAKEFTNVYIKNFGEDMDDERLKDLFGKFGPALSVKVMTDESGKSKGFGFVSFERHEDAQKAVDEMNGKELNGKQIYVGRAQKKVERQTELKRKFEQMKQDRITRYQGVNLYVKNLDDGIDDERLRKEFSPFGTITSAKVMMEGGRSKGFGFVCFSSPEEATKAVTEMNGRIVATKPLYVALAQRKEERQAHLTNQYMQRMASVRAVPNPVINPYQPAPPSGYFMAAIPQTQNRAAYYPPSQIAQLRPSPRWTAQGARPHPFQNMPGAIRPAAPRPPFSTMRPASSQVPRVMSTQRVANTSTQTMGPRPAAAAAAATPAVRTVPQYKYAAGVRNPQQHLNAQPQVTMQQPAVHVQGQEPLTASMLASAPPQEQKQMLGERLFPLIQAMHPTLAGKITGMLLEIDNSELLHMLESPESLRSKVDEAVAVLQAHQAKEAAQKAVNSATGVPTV
# PABP polyA inh: PABP poly(A) RNA binding inhibitors, primary screen, biochemical, fluorescence polarization, uHTS; Polyadenylate-binding protein 1 (Homo sapiens), P11940; inhibition, % at 35 µM; 290,000 tested, 1% active; AID 2014, 2009;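 note: calls also rest on retests at 20 µM and on dose response follow-up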
# PERK inhibitor: block of dimerizer-induced PERK translation repression, primary screen, PERK inhibitor project, CHO PERK-DD cells, SEAP luminescence, HTS; AID 1416, 2008; 220,000 tested, 0.17% active; Eukaryotic translation initiation factor 2-alpha kinase 3 (Homo sapiens), Q9NZJ5; inhibition, % at 5.6 µM; CHO PERK-DD fusion, SEAP luminescence translation reporter;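 active = inhibition above the mean inhibition of all tested compounds plus 3 SD, set separately per screening campaign, cut at about 2.9% in these data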;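 note: PERK kinase domain activated by AP20187 dimerizer at 100 nM; 0% = DMSO with dimerizer and 100% = rapamycin at 8.4 µM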
# * hit, by the source's call; i = inactive; u = inconclusive; x = no result shown; + = active, no number; ! = a repeat was not active; [ ] = another dose, or the depositor's remark. In the library only some 2.4% were active in any assay of this set; here they are far more common. Unless noted, the rule behind the calls is not given here.
SMILES,eIF4E-4G inh,PfM18AAP inh,eIF4H FP inh,PABP1 MLLE inh,PABP polyA inh,PERK inhibitor
COc1cc(/C=N/Nc2cc(C)nc(NS(=O)(=O)c3ccc(C)cc3)n2)ccc1O,-1,30*,-4,3,-2,1
CCCN(CCC)c1nc(NC2CCN(C(=O)OCC)CC2)nc(OC)n1,3,-4,-7,7,0,-2
COc1cc(OC)cc(-c2noc(-c3csc([C@@H]4C[C@H](O)[C@@H](CO)O4)n3)n2)c1,x,x,x,1,x,x
CCC1=C/C(=C/N(C)c2ccccc2)C(=O)S1,-18,5,53*,31,80*,1
Cc1[nH]n(-c2ccc([N+](=O)[O-])cc2)c(=O)c1C=NCCc1c(C)[nH]c2ccccc12,4,-5,-1,-14,-4,1
CCC(CC)c1nnc(NC(=O)COc2ccc3c(c2)OCO3)s1,x,30*,4,12,8,x
C=C(C)C(=O)Nc1cccc(C2=NOC3(C2)C[C@@H](C(N)=O)N(C(=O)CCCCC)C3)c1 (stereo partly specified),9,x,81*,x,70*,x
CC(C)(C)OC(=O)N1CCC(NC(=O)c2[nH]c(C(F)(F)F)nc2-c2ccccc2)CC1,x,x,x,-9,x,x
CN1CCN(c2cc(N3CCN(C(=O)c4ccco4)CC3)c3c4c(onc24)-c2ccccc2C3=O)CC1,x,16,93*,-99,86*,x
Cc1c(C(=O)N/N=C/c2ccc(-c3ccccc3[N+](=O)[O-])o2)sc(N)c1C#N,5,20,73*,1,+,0
CCc1ccc([C@H]2[C@@H]3C(=O)C[C@@H]4C(=O)N(Cc5ccccc5)C(=O)[C@@H]4[C@@H]3CN2S(=O)(=O)c2ccc(C)cc2)cc1,x,x,x,-3,x,x
COc1ccc(Nc2nc(N)nc(CSc3nnc(N)s3)n2)cc1,-8,0,5,1,-1,1
Cc1cc(O)ccc1NC(=S)NC(=O)c1cncc(Br)c1,x,14,8,44*,-2,x
O=C(CCN1C(=O)c2ccccc2C1=O)C1=NN[C@@H]2C(=O)N(c3ccc4c(c3)OCCO4)C(=O)[C@H]12,0,17,-2,-14,-5,-1
Cc1c(C(=O)Nc2ccc3c4c(cccc24)CC3)cccc1[N+](=O)[O-],4,5,8,9,0,0
CSc1ccc(C2C(C#N)=C(N)Oc3c2ccc(=O)c2c(C)oc(C)c32)cc1 (stereo unspecified),-5,17,52*,-87,71*,1
O=C1CN(C(=O)COC(=O)c2cccs2)c2ccccc2N1,x,x,x,10,x,x
Cc1[nH][nH]c(=O)c1C(c1ccc(O)c(Br)c1)c1c(C)[nH][nH]c1=O,x,28,-2,-31,12,x
O=C(CSc1ncnc2ccccc12)NCc1ccc2c(c1)OCO2,0,0,+,-10,55,-1
COc1cc(/C=N/N(C)C)cc(Br)c1O,-1,12,8,7,9,3
CCCCn1c(N)c(N(CC(C)C)C(=O)C2CCN(S(=O)(=O)c3ccc(Cl)cc3)CC2)c(=O)[nH]c1=O,x,x,x,-17,x,x
C=CCSc1nnc(CCc2ccccc2)n1N,x,x,x,3,x,x
CCN1c2ccccc2N(C)C1(C)c1ccccc1 (stereo unspecified),43*[fluorescence artefact?],-2,84*,24,6.9*,0
O=[N+]([O-])c1cn(Cc2ccc(Cl)cc2)cn1,2,-7,-10,7,-4,0
COc1ccc(NC(=S)Nc2cccc3cnccc23)cc1,0,2,57,20,+,0
SMILES,eIF4E-4G inh,PfM18AAP inh,eIF4H FP inh,PABP1 MLLE inh,PABP polyA inh,PERK inhibitor
c1ccc2[nH]c(-c3ccnc4ccccc34)nc2c1,49*![fluorescence artefact?],3,2,13,29,0
C(=N\Nc1nncc2ccccc12)/c1ccccn1,x,21,5,-12,6,x
CC(C)(C)c1ccc(NC(=O)COC(=O)C2CCCC2)cc1,x,x,x,8,x,x
CCOc1ccc(Cc2nnc(SCC(=O)Nc3c(C)cccc3C)[nH]c2=O)cc1,x,x,x,35,x,x
N#CC1=C(N)N=C(SCc2cccc3ccccc23)C(C(N)=O)C12CCCCC2 (stereo unspecified),0,-13,-8,40*,3,0
COCCCNC(=S)N(CCO)Cc1cc2cc3c(cc2[nH]c1=O)OCCO3,x,1,-5,40*,1,x
C/C(=N\NC(=O)c1cccc(O)c1)c1cccc(NC(=O)c2ccc(F)cc2)c1,x,4,-7,0,-5,x
Cn1c(=O)c(NCCc2ccccc2)c2c3c(cccc31)C(=O)c1ccccc1-2,-3,-11,128*,i,120*,-1
NC(=S)Nc1ccc(S(=O)(=O)c2ccc(NC(N)=S)cc2)cc1,x,4,-14,43*,-5,x
CCCNC(=O)C(Cc1ccc(I)cc1)NC(=O)c1ccc(C#N)cc1 (stereo unspecified),x,x,x,8,x,x
Cc1ccccc1-c1n[nH]c(=S)n1/N=C/C=C/c1ccco1,-4,6,82*,0,41*,0
Cc1nn(C)cc1-c1n[nH]c(=S)n1-c1ccc(Cl)cc1,3,30*,3,1,6,1
Cc1oc(/N=C/c2ccccc2O)c(C#N)c1C,-6,5,79*,11,69*,2
CCCCCCCn1c(NC(=O)CC)nc2ccccc21,2,-2,74*,-8,2.0*,-2
Cc1ccc(Nc2nnc(SCc3cc(=O)n4cc(C)ccc4n3)s2)cc1,-8,3,1,-19,3,1
COc1ccccc1N(CC(=O)NCCc1ccccc1)C(=O)CCC(=O)Nc1cc(C)ccn1,x,-2,4,0,12,x
COc1cccc(CN2CCC(C(=O)N3CCN(c4ccccc4F)CC3)CC2)c1,3,2,61*,-1,9,-1
Nn1cnnc1N/N=C\c1ccc(-c2ccccc2[N+](=O)[O-])o1,2,54*,4,11,8,0
COc1ccc2c(c1)C(O)C(CO)C(C(=O)O)C2 (stereo unspecified),x,x,x,-3,x,x
CCn1c(SC(=O)NC2CCCCC2)nnc1-c1cccs1,2,47*,-4,16,1,1
Cn1cccc1C1C(C#N)=C(N)OC2=C1C(=O)CCC2 (stereo unspecified),-5,28*,27,10,15,2
COc1ccc(S(=O)(=O)N(CC(=O)NCc2ccncc2)c2ccc(C)cc2)cc1Br,x,-2,-10,-8,16,x
CS(=O)(=O)Nc1ccc(-c2n[nH]c(=S)n2-c2ccccc2)cc1,-9,31*,-9,-2,11,0
